About 83,000 compounds went through this panel and 20% of them were active in at least one assay; those are over-represented in the sample as a whole.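 Treatment: one concentration, 48 hours, 96-well format. Scoring: percent growth, with anything below 10 considered active.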 Unmarked numbers belong to inactive results. The source made the active and inactive calls.

Among the test systems are NCI-H23 lung; NCI-H226 lung; NCI-H322M lung; HOP-62 NSCLC; NCI-H460 lung; HOP-92 NSCLC; NCI-H522 lung; A549/ATCC NSCLC; 786-0 renal; COLO 205 colon; DU-145 prostate; K-562 leukemia; MALME-3M melanoma; MDA-MB-231 breast; RXF 393 renal; SF-268 CNS; SF-295 CNS; SF-539 CNS; UACC-257 melanoma; M14 melanoma.
Common to all, as to assay: NCI-60 one-dose screen, 48 h (100 = growth as untreated, 0 = no growth, -100 = all killed)
Common to all, as to conditions: 10 µM unless noted

For the compound `c1ccc2c(-c3cnn4cc(-c5ccc(N6CCNCC6)cc5)cnc34)ccnc2c1`, the growth in the assay with NCI-H23 lung was -13.7% (active); in the assay with NCI-H226 lung, -54.8% (active); in the assay with NCI-H322M lung, -55.5% (active); in the assay on HOP-62 NSCLC, -85.7% (active); in the assay on NCI-H460 lung it was -70% (active); in the assay with HOP-92 NSCLC, -59.2% (active). Besides, the growth in the assay with NCI-H522 lung was -50% (active); in the assay with A549/ATCC NSCLC, -65.4% (active); in the assay on 786-0 renal, -91.9% (active); in the assay on COLO 205 colon, -58% (active); in the assay with DU-145 prostate, -83.4% (active); with K-562 leukemia, -23.6% (active). For the same compound, the growth was -89.5% (active) in the assay with MALME-3M melanoma; -67.8% (active) in the assay on MDA-MB-231 breast; -77.5% (active) with RXF 393 renal; -62.3% (active) in the assay with SF-268 CNS; -93.5% (active) in the assay on SF-295 CNS; -95.4% (active) with SF-539 CNS. The growth with UACC-257 melanoma is -72.1% (active); in the assay with M14 melanoma, -81.9% (active).
For `COC(=O)c1nc(-c2ccccc2)oc1S(=O)(=O)N1CCN(c2ccc(OC)cc2)CC1`, the growth with NCI-H23 lung is 89.1%; in the assay on NCI-H226 lung, 91.5%; in the assay with NCI-H322M lung, 91.1%; in the assay with HOP-62 NSCLC it was 94.5%; in the assay with NCI-H460 lung it was 98.5%; in the assay on HOP-92 NSCLC, 60%. The growth was 48.3% in the assay with NCI-H522 lung; 95.9% in the assay on A549/ATCC NSCLC; 60.9% in the assay on 786-0 renal; 86.5% with DU-145 prostate; 20.4% in the assay with K-562 leukemia; 77.4% in the assay on MALME-3M melanoma. For the same compound, the growth with MDA-MB-231 breast was 75.7%; with RXF 393 renal it was 84.9%; with SF-268 CNS, 93.8%; in the assay on SF-295 CNS, 103%; with SF-539 CNS it was 94.1%; in the assay with UACC-257 melanoma, 83.4%. Further, the growth with M14 melanoma is 54.2%.
Regarding `O=C(Nc1ccccc1)Nc1ccccc1CNc1nc(Nc2ccc(OCCN3CCCC3)cc2)ncc1Cl`, the growth is 68.1% in the assay on NCI-H23 lung; 89.4% with NCI-H226 lung; 91.1% in the assay with NCI-H322M lung; 79.3% in the assay with HOP-62 NSCLC; -37.7% (active) in the assay with NCI-H460 lung; 65.1% in the assay on HOP-92 NSCLC. In addition, the growth in the assay on NCI-H522 lung is 58.6%; in the assay on A549/ATCC NSCLC, 59.4%; in the assay on 786-0 renal, 9.35% (active); in the assay with DU-145 prostate, 88%; in the assay with K-562 leukemia, 7.08% (active); with MALME-3M melanoma it was 71.2%. The growth is 41.9% in the assay with MDA-MB-231 breast; 33.7% in the assay with RXF 393 renal; 72.5% in the assay with SF-268 CNS; 73.3% with SF-295 CNS; 31% in the assay with SF-539 CNS; 75.3% with UACC-257 melanoma. The growth with M14 melanoma is 61.2%.
As to `COC(=O)CCc1c(/C=C2\N=C(c3ccc[nH]3)C=C2OC)[nH]c(C)c1C(=O)OCc1ccccc1`, the growth was 20.4% with NCI-H23 lung; 19.6% with NCI-H226 lung; 55.9% with NCI-H322M lung; -3.97% (active) in the assay on HOP-62 NSCLC; 12.4% in the assay on NCI-H460 lung; -9.37% (active) in the assay with HOP-92 NSCLC. For the same compound, the growth was -20.3% (active) in the assay on NCI-H522 lung; 11.9% in the assay with A549/ATCC NSCLC; -26.2% (active) with 786-0 renal; 4.96% (active) in the assay with COLO 205 colon; 29.9% with DU-145 prostate; 6.23% (active) in the assay on K-562 leukemia. Moreover, the growth in the assay on MALME-3M melanoma was -5.75% (active); in the assay on MDA-MB-231 breast, -12.6% (active); with RXF 393 renal it was -15.9% (active); with SF-268 CNS, 21.4%; in the assay with SF-295 CNS it was -30.4% (active); in the assay with SF-539 CNS it was -16.9% (active). Moreover, the growth is 9.69% (active) in the assay with UACC-257 melanoma and -24.7% (active) in the assay with M14 melanoma.
Turning to `CCCCCCCC/C=C\CCCCCCCCOc1ccc(CC(=O)NCC[N+]2(C)CCCC2)cc1`, the growth in the assay with NCI-H23 lung was 58.7%; in the assay with NCI-H226 lung, 66.4%; in the assay with NCI-H322M lung it was 88.5%; with HOP-62 NSCLC it was 22.5%; in the assay on NCI-H460 lung it was 25.3%; with HOP-92 NSCLC, 57.4%. Moreover, the growth is 48.7% in the assay with NCI-H522 lung; 73.7% in the assay on A549/ATCC NSCLC; 48.6% with 786-0 renal; 78.4% with DU-145 prostate; 41.6% in the assay on K-562 leukemia; 66% with MALME-3M melanoma. In addition, the growth is 59.8% in the assay on MDA-MB-231 breast; -45.3% (active) with RXF 393 renal; 62.8% in the assay on SF-268 CNS; 74.8% in the assay with SF-295 CNS; 65.4% in the assay on SF-539 CNS; 77.3% in the assay on UACC-257 melanoma. Also, the growth in the assay on M14 melanoma was 71.4%.
`COc1cccc(C2C3=C(COC3=O)N(CCO)c3cc4c(cc32)OCCO4)c1` (configuration not stated): the growth with NCI-H23 lung is 12.5%; with NCI-H226 lung it was 38.3%; in the assay with NCI-H322M lung, 39%; in the assay with HOP-62 NSCLC, 23.4%; in the assay with NCI-H460 lung it was 5.46% (active); with HOP-92 NSCLC, 27.6%. For the same compound, the growth was -14.6% (active) in the assay with NCI-H522 lung; 24.6% with A549/ATCC NSCLC; 19.3% in the assay with 786-0 renal; -68% (active) in the assay with COLO 205 colon; -38.9% (active) in the assay on DU-145 prostate; 6.5% (active) in the assay with K-562 leukemia. Moreover, the growth is 69.6% with MALME-3M melanoma; 8.33% (active) in the assay with MDA-MB-231 breast; 11.2% with RXF 393 renal; 23.8% in the assay on SF-268 CNS; -5.81% (active) in the assay on SF-295 CNS; -23.1% (active) in the assay with SF-539 CNS. The growth in the assay on UACC-257 melanoma was 53.6%; with M14 melanoma, -11.7% (active).
Regarding `CC1=C(C(=O)OCc2ccccc2)C(c2ccc3c(c2)OCO3)n2c(nc3ccccc32)N1` (configuration not stated), the growth in the assay with NCI-H23 lung is 49.3%; in the assay with NCI-H226 lung it was 58.2%; in the assay on NCI-H322M lung, 47%; in the assay with HOP-62 NSCLC it was 44.2%; in the assay with NCI-H460 lung it was 6.62% (active); in the assay on HOP-92 NSCLC, 78.5%. Besides, the growth in the assay with NCI-H522 lung is 26.3%; with A549/ATCC NSCLC, 47.1%; in the assay with 786-0 renal it was 43.1%; in the assay on COLO 205 colon, 37.2%; in the assay with DU-145 prostate it was 53.5%; in the assay with K-562 leukemia it was 13.8%. The growth in the assay with MALME-3M melanoma was 39.7%; in the assay with MDA-MB-231 breast, 68.6%; in the assay on RXF 393 renal it was 53.2%; with SF-268 CNS, 59.6%; in the assay with SF-295 CNS, 20.4%; with SF-539 CNS, 9.94% (active). The growth in the assay with UACC-257 melanoma is 60.4%; in the assay on M14 melanoma, 28.1%.

Source of the values: PubChem BioAssay (NCI).
